Screening data deposited in PubChem BioAssay by National Center for Advancing Translational Sciences (NCATS).
Compounds with a hit are over-represented: about 5.5% of the library has one in this group of screens.
ELG1 repair inh: inhibitors of ELG1-dependent DNA repair in HEK293T cells; HEK293T ELG1-luciferase reporter, luminescence, 16 h; DNA damage induced by 5-fluorouridine; AID 504467; 2.3% of 330,000 active; Potency, µM (titrated, usually from 46.1 µM), inactives show at the highest dose activity change, negative = inhibition, hits mostly inhibitors; note: potency is the fitted concentration of half-maximal effect; nearly all actives have a fitted effect of over 55% in size
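Quantitative HTS, concentration-response format. 2,000 cells/well co-treated with 5-fluorouridine and compound, 16 hr in 5% CO2 at 37 °C; ONE-Glo luminescence read after 30 min.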
Giardia killer: kills Giardia lamblia. Giardia lamblia trophozoite viability. activity change, % at 7.66 µM, hits read low. 0.15% of 340,000 active. AID 540267; in the data active = activity change below about -80%; inconclusive = between about -30% and that limit;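 note: parasites exposed to compound for two days anaerobically before the ATP read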
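Killing of trophozoites was scored by loss of ATP luminescence after a 48 hrs anaerobic exposure to compounds at 37 deg C, using 100 cells per well.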
Sfp PPTase inh: blocks B. subtilis Sfp PPTase activity; Q9F4F7; Biochemical Sfp PPTase activity, qHTS; Potency, µM, for the others: largest response in the series, negative = inhibition, usual class: inhibitors; 3.5% of 310,000 active;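 note: the enzyme is Sfp with the accession as filed and its product quenches rhodamine fluorescence; potency is the fitted concentration of half-maximal effect; 0% = enzyme reaction without inhibitor and -100% = no enzyme wells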
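Step 1, compound plus 15 nM Sfp-PPTase, 15 min, room temperature. Step 2, add rhodamine-CoA (5 uM) and BHQ-2-YbbR (12.5 uM). Step 3, read 525/598 nm fluorescence at 0 and 30 min.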
FBPA coupling cs: counter-screen for Giardia aldolase inhibitors: coupling enzyme system; 0.67% of 290,000 active; AID 2472; activity change, negative = inhibition, % at 58.2 µM, hits read low; coupling enzyme system counterscreen, AmpLite Red fluorescence; in the data active = activity change below about -30%
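Coupling enzymes only (glyceraldehyde-3-phosphate) + compound, at 57.5 uM final, 10 min RT; add substrate/coupling/AmpLite Red mix, 20 min RT; fluorescence ex 525/em 598 nm. Actives flag coupling-system interference.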
* marks the source's active call; other numbers are inactive results. Unless noted, calls come from the whole dose curve; as a rule, active = well fitted curve in the direction sought with a large enough effect; inconclusive = small, poorly fitted or top-dose-only effect, or another doubt; inactive = no such curve, though single readings can be large; an effect the other way counts as inactive or inconclusive. Unless noted, % is set by controls: 0 for no effect and ±100 for the full control effect.

CC1=C(C(=O)Nc2ccccc2C(=O)N2CCC(C)CC2)SCCO1 was read as ELG1 repair inh -3%, Giardia killer 10 and Sfp PPTase inh 3%.
`c1ccc(-c2nc(NCc3ccco3)c3ccccc3n2)nc1` gave ELG1 repair inh 7.3µM*, Giardia killer -7, Sfp PPTase inh 1% and FBPA coupling cs 0.
Screening COc1cc(S(=O)(=O)N2CCOCC2)ccc1NC(=O)c1cc2c(s1)CCC2 returned ELG1 repair inh -27%, Giardia killer -8, Sfp PPTase inh -6% and FBPA coupling cs -6.
`CCC1(C(N)=O)CC2C=CC1C2` (stereo not given) gave Giardia killer -6.
`O=[N+]([O-])c1cc(/C=N\Nc2nc(-c3ccccc3)cs2)ccc1O` gave ELG1 repair inh 12%, Giardia killer -8, Sfp PPTase inh 50µM* and FBPA coupling cs 2.
For CC1=C/C(=C/N(C)C)C(=O)O1 the results were ELG1 repair inh 16%, Giardia killer -2, Sfp PPTase inh 8% and FBPA coupling cs -2.
For CCN(c1ccccc1)S(=O)(=O)c1csc(C(N)=O)c1 the results were ELG1 repair inh 0%, Giardia killer 5, Sfp PPTase inh 26% and FBPA coupling cs 0.
COC(=O)c1ccc2nc(C)c(C)nc2c1 was read as ELG1 repair inh inconclusive, Giardia killer 2, Sfp PPTase inh 11% and FBPA coupling cs 0.
`Cc1ccsc1/C=N/NC(=O)CSCc1ccc(Cl)cc1` gave ELG1 repair inh -14%, Giardia killer -21, Sfp PPTase inh -4% and FBPA coupling cs -34*.
Cc1ccc(NC(=O)CSc2nnc(COc3ccccc3F)n2N)cc1S(=O)(=O)N1CCOCC1 was read as Giardia killer -21.
CCOC(=O)N1CCN(C(=O)c2ccc3c(c2)N(Cc2ccc(F)cc2)CCS3)CC1 was read as ELG1 repair inh -22%, Giardia killer 12, Sfp PPTase inh -5% and FBPA coupling cs 1.
For CCOC(=O)c1c(C)[nH]c(N=Nc2ccccc2)c1C the results were ELG1 repair inh inconclusive, Giardia killer 25, Sfp PPTase inh -24% and FBPA coupling cs -1.
`CCCOc1cc(N(CC)CC)ccc1/C=C(/C#N)c1nc2ccc(C)cc2[nH]1` gave ELG1 repair inh 4.6µM*, Giardia killer 5, Sfp PPTase inh inconclusive and FBPA coupling cs 1.
Screening CCc1cc(C(=O)OC)c(NC(=O)CN2CCN(C(=O)c3ccco3)CC2)s1 returned ELG1 repair inh 10µM*, Giardia killer -2 and Sfp PPTase inh -3%.
For O=C(C1=C[C@@H](c2ccc(Br)cc2)C[C@@H](OCc2ccc(CO)cc2)O1)N1CCN(Cc2ccccc2)CC1 the results were ELG1 repair inh 23µM*, Giardia killer -3, Sfp PPTase inh 0% and FBPA coupling cs -2.
`C=CCn1c(N)c(C(=O)OCCC)c2nc3ccccc3nc21` gave ELG1 repair inh 16µM*, Giardia killer 7, Sfp PPTase inh -5% and FBPA coupling cs -3.
Screening Nc1ccccc1N=c1ssnc1Cl returned ELG1 repair inh -1%, Giardia killer 3, Sfp PPTase inh 1.6µM* and FBPA coupling cs -2.
`Cc1nnsc1-c1onc(C)c1C(=O)Nc1cc(Cl)cc(Cl)c1` gave ELG1 repair inh 16µM*, Giardia killer -9, Sfp PPTase inh -9% and FBPA coupling cs 0.
Screening O=C(CCC(=O)Nc1cccc(Cl)c1)N/N=C/c1cc([N+](=O)[O-])ccc1O returned ELG1 repair inh inconclusive, Giardia killer 0, Sfp PPTase inh 3% and FBPA coupling cs 0.
CCOCc1c(C(=O)Nc2cc(OCC)c(N3CCOCC3)cc2OCC)oc2ccccc12 was read as ELG1 repair inh 13µM*, Giardia killer 12, Sfp PPTase inh 0% and FBPA coupling cs -5.
For Cc1cc(C(C)(C)C)ccc1OCCCCN1CCCC1 the results were ELG1 repair inh 12%, Giardia killer -10, Sfp PPTase inh 5% and FBPA coupling cs 0.
N#Cc1ccccc1OCCCN1CCC(Cc2ccccc2)CC1 was read as ELG1 repair inh -16%, Giardia killer 7, Sfp PPTase inh -7% and FBPA coupling cs 1.
`O=C(Nc1nc(-c2ccccn2)cs1)c1cc(Cl)ccc1[N+](=O)[O-]` gave ELG1 repair inh inconclusive, Giardia killer 0, Sfp PPTase inh 45µM* and FBPA coupling cs -10.
`COc1ccc(NS(=O)(=O)c2cccc(C(=O)N3CCN(S(=O)(=O)c4ccccc4)CC3)c2)cc1` gave Giardia killer -15.
`Cc1nnc(N=c2ssnc2Cl)o1` gave ELG1 repair inh inconclusive and Giardia killer 1.
COc1ccc2[nH]c(=O)c(CN(CCc3ccccc3)C(C)=O)cc2c1 was read as ELG1 repair inh 1%, Giardia killer 1, Sfp PPTase inh 2% and FBPA coupling cs 3.
`O=C(NCCO)c1ccc2c3n(nc2c1)-c1ccc(Cl)cc1CO3` gave ELG1 repair inh inconclusive, Giardia killer 12, Sfp PPTase inh 89µM* and FBPA coupling cs -2.
C=C1CCN(C(CC(C)C)C(=O)NCc2ccc(Cl)c(Cl)c2)S(=O)(=O)c2ccccc21 (stereo not given) was read as Giardia killer 2, Sfp PPTase inh 11% and FBPA coupling cs 2.
`C=CCNC(=S)Nc1sc2c(c1C(N)=O)CCCC2` gave ELG1 repair inh inconclusive, Giardia killer 9, Sfp PPTase inh 50µM* and FBPA coupling cs -4.
Screening CC(C)(C)c1cc(C(c2cccnc2)N2CCN(CCO)CC2)cc(C(C)(C)C)c1O (stereo not given) returned ELG1 repair inh -2%, Giardia killer 20, Sfp PPTase inh 20µM* and FBPA coupling cs -5.
For Cc1ccc(N(CCC#N)C(=O)CCl)cc1C the results were ELG1 repair inh 18µM*, Giardia killer 0, Sfp PPTase inh 2% and FBPA coupling cs 0.
Screening COC(=O)C1=C(C)OC(N)=C(C#N)C1c1cccnc1 (stereo not given) returned ELG1 repair inh 10%, Giardia killer 3, Sfp PPTase inh 11% and FBPA coupling cs -3.
O=C(Nc1cc(Cl)ccc1-n1cncn1)c1ccc([N+](=O)[O-])s1 was read as ELG1 repair inh -8%, Giardia killer inconclusive and Sfp PPTase inh -8%.
For COc1ccc(N2CC(C)Cn3c2nc2c3c(=O)n(Cc3ccc(C)cc3)c(=O)n2C)c(OC)c1 (stereo not given) the results were ELG1 repair inh inconclusive, Giardia killer 0, Sfp PPTase inh -14% and FBPA coupling cs 2.
Screening O=C(OCc1nnc(-c2ccc(Cl)cc2)o1)c1ccncc1 returned ELG1 repair inh 5%, Giardia killer -12, Sfp PPTase inh 13% and FBPA coupling cs 3.
